Measurements from ChEMBL document CHEMBL1201862, “PubChem BioAssay data set” (2004).
Hit rate of the full screen: of about 220,000 compounds, about 10 (0.005%) were called active. No cut-off for these calls is given here. The full list was thinned out, with actives kept by preference.

Assay: enhancers of HSV replication in host cells, fold increase, host cell viability (AID 1956)
Format: functional

With `N#C/C(=C/c1ccc(N2CCOCC2)o1)C(=O)NC1CCCCC1` as the compound, how does the Conc @ Max Fold Incr read?
The Conc @ Max Fold Incr was 25 µM (active).
